# Experimental data as given in paper PMC4336329 (PLoS ONE, 2015).
# Out of some 310,000 compounds screened, about 14,000 (4.5%) showed an effect of 50% or more. The effect is printed as a negative number. The list comes from a sample in which strong results are over-represented; it also holds similar structures and randomly drawn compounds.
# Biological target: human ether-à-go-go-related gene (hERG) potassium channel (human, UniProt Q12809)
# Assay: primary screen, population patch clamp on CHO cells stably expressing hERG; higher = less effect of the substance
# 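Note: peak tail current of the secondary pulse compared with the same well before compound.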
# Chain of human ether-à-go-go-related gene (hERG) potassium channel (Q12809 whole entry, looked up): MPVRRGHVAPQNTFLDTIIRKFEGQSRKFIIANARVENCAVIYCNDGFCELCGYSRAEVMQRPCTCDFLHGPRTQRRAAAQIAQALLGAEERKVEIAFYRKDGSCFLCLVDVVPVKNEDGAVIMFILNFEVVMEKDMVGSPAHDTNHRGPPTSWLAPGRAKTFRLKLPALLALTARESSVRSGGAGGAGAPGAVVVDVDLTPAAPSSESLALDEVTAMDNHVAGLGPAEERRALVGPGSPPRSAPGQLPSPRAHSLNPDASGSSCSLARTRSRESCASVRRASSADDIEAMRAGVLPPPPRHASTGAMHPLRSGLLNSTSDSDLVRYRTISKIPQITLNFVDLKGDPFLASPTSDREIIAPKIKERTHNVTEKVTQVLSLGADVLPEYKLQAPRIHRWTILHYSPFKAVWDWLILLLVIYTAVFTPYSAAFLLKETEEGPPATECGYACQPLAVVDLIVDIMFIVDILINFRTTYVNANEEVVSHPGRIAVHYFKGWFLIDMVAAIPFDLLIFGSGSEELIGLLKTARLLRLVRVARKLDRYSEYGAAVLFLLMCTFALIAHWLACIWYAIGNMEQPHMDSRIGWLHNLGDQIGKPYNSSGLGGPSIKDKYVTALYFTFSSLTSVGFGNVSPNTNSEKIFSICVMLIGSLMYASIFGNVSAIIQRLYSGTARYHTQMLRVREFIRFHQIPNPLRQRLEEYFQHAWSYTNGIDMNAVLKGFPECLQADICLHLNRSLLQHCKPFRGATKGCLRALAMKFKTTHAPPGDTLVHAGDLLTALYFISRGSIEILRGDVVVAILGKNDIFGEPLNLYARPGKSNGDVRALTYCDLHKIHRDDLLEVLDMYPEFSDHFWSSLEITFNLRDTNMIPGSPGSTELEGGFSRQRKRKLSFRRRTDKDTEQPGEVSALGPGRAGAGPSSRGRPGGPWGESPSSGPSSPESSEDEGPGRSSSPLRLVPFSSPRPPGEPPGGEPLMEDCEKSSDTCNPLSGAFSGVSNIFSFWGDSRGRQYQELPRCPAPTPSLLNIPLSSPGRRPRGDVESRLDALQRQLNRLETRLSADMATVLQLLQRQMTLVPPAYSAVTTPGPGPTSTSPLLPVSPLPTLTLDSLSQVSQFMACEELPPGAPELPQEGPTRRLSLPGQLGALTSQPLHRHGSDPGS
row,SMILES,"hERG current change (%, negative = inhibition) at 10uM"
1,CCCCNC(=O)Cn1cnc2sc(C)c(S(=O)(=O)N3CCN(c4ccccc4OC)CC3)c2c1=O,11.4%
2,O=C(O)Cn1c(=O)c2c3c(sc2n(Cc2ccc(F)cc2)c1=O)CCCC3,17.9%
3,Clc1ccc(CN2CCN(c3ncccn3)CC2)cc1,-4.03%
4,O[C@H]1c2ccccc2[C@H](Cc2cncs2)[C@@H]1Br,0.746%
5,COc1ccc(S(=O)(=O)N2CCCC2=O)cc1N(C)S(C)(=O)=O,13.8%
6,NC(=O)c1ccc(Cn2c(C(=O)c3ccc(Cl)cc3)c3ccccc3[n+]2[O-])cc1,-9.74%
7,CCOc1ccc2nc(SCC(=O)N3CCN(C(=O)c4ccco4)CC3)sc2c1,-66.2%
8,COc1ccc(CNCCc2ccc(Cl)cc2)cc1OCc1ccccc1,-75.6%
9,Cn1cc([N+](=O)[O-])c(C(=O)Nc2ccc3c(c2)OCCO3)n1,5.3%
10,O=C1C=C(NCc2ccco2)CCC1,16.7%
11,CCN(Cc1ccccc1)S(=O)(=O)c1cc(C(=O)OC)n(C)c1,-32.9%
12,Cc1csc(Sc2nc3c(c(=O)[nH]c(=O)n3C)n2CCCc2ccccc2)n1,12.2%
13,COc1cc(C)c(CN2CCC(n3nccc3NC(=O)C3CC3)CC2)cc1C,-52.7%
14,CCOCc1c(C(=O)NCc2ccccc2CN2CCCC2)oc2ccccc12,-72%
15,CCN(CC)CCCNC(=O)C1c2ccccc2C(=O)N(CCOC)C1c1ccc(F)cc1 (centres unmarked),14.9%
16,CCN1CCN(c2ccc([N+](=O)[O-])cc2C(=O)OC)CC1,-63.7%
17,COc1cccc(NC(=O)C(c2ccccc2)N2CCNC(=O)C2)c1 (centres unmarked),-7.23%
18,CC1CCN(C(=O)COC(=O)c2cc(Cl)cc(Cl)c2N)CC1,-19.9%
19,CCN1CCN(S(=O)(=O)c2ccc(Cl)c(C(=O)N(C)Cc3ccc(Cl)cc3Cl)c2)CC1,-9.34%
20,CC(=O)c1ccc(NC(=O)C2CCCC2)cc1,10.7%
21,CCC(OC(=O)c1ccco1)C(=O)NCc1ccc(OC)cc1 (centres unmarked),-8.67%
22,O=C(CSc1nc(N2CCOCC2)nc(N2CCOCC2)n1)Nc1ccccc1F,19.2%
23,CNc1ncc(C(=O)c2ccccc2)s1,-1.56%
24,COC(=O)c1ccc(NC(=O)COc2cccc(-n3cnnn3)c2)cc1,6.77%

row,SMILES,"hERG current change (%, negative = inhibition) at 10uM"
1,CNc1nc(NCCOC23CC4CC(CC(C4)C2)C3)nc(OCC(F)(F)F)n1,8.55%
2,O=C(C1=C[C@H](c2coc3ccccc3c2=O)C[C@H](OCCCCO)O1)N1CCN(Cc2ccccc2)CC1,-61.5%
3,O=C(Cn1cnc2cc([N+](=O)[O-])ccc2c1=O)Nc1cccc2ccccc12,-5.73%
4,Cc1ccc(S(=O)(=O)N2CCC(n3nnc4cc(C)ccc43)CC2)cc1,-28.9%
5,CN(Cc1nc(-c2ccncc2)no1)S(=O)(=O)c1ccc(Br)cc1,-58.1%
6,CCOC(=O)C1(Cc2ccccc2)CCN(Cc2cnn(-c3ccccc3)c2)CC1,-81.4%
7,CC1(C)CC(=O)c2cc(C(=O)NCc3ccco3)c(=O)n(-c3ccc(Cl)cc3)c2C1,-22.2%
8,CN(C)CCN(C(=O)C1=COCCO1)c1nc2ccc(F)cc2s1.Cl,-73%
9,COc1ccc(CCNC(=S)N2CCC(Cc3ccccc3)CC2)cc1OC,-41.1%
10,COc1cccc(NC(=O)CSc2nc3ccccc3n2C)c1,-16.5%
11,CC(C)N(Cc1ccccc1)C(=O)CN1C(=O)COc2ccc(S(=O)(=O)NC3CCCC3)cc21,-36.1%
12,O=C(Nc1cccc(F)c1)c1ccc(S(=O)(=O)NCC2CCCO2)cc1 (centres unmarked),-12.2%
13,CNC(=O)Oc1ccc2c(c1)C(=O)c1ccccc1CO2,6.76%
14,CC(=O)N1c2ccc(S(=O)(=O)N3CCCC3C(=O)Nc3cccc(F)c3)cc2CC1C (centres unmarked),-32.8%
15,CCn1c2ccccc2c2cc(N=C3SC(CC(=O)Nc4ccccc4OC)C(=O)N3CCOC)ccc21 (centres unmarked),-3.75%
16,Oc1ccccc1N1CCN(CC(O)COCc2ccccc2Cl)CC1 (centres unmarked),-42%
17,Cc1cc(C)c[n+](CC(=O)c2c(C)cc(C)c([N+](=O)[O-])c2C)c1.[Br-],-68.6%
18,O=C(CCCN1C(=O)c2ccccc2C1=O)Nc1ccc(S(=O)(=O)N2CCCCC2)cc1,-28.8%
19,O=C(N/N=C/c1cccc(F)c1)c1csc2c1CCCC2,-30%
20,CN(C)C(=O)CCC(=O)N(C)CC1CCCN(CCc2ccc(F)cc2)C1 (centres unmarked),-38.1%
21,O=C(c1ccc2c3c(cccc13)CC2)C1CCCN(Cc2ccc(OCCO)cc2)C1 (centres unmarked),-70.4%
22,O=C(NCC(=O)N1CCN(C(=O)c2ccco2)CC1)c1ccc(Cl)cc1,-34.1%
23,CCOC(=O)C1CCCN(Cc2ccc(-c3ccccc3)cc2)C1 (centres unmarked),-10.5%
24,COc1ccc(CN2CCC(C(=O)NCCc3ccc(OC)c(OC)c3)CC2)c(OC)c1,-29.9%

row,SMILES,"hERG current change (%, negative = inhibition) at 10uM"
1,CC(=O)N1CCN(CC(=O)Nc2ccccc2Sc2ccccc2)CC1,-59.5%
2,O=C(O)C(=O)O.O=C(c1ccccc1)c1ccc(OCC(O)CNCc2cccc(Cl)c2)cc1 (centres unmarked),-60.3%
3,COc1ccc(CC2(CO)CCN(S(=O)(=O)N(C)C)CC2)cc1,9.82%
4,Cc1cc(Br)ccc1OCCCCN1CCCCC1.O=C(O)C(=O)O,-78.9%
5,CCOc1ccc(C(=O)CCN2CCCCC2)cc1,-19.7%
6,O=C(CCCn1nnc2ccccc2c1=O)N[C@@H](Cc1ccccc1)C(=O)O,13%
7,CCc1ccccc1N1C(=O)C2CC=CCC2C1=O (centres unmarked),-6.41%
8,COc1cccc(-c2ccc(NC(=O)C3CCCN(Cc4cnn(C)c4)C3)cc2)c1 (centres unmarked),-37%
9,Cc1ccccc1NC(=O)CN1CCC(NC(=O)Nc2ccccc2)CC1,-35.9%
10,O=C(O)c1nn(-c2ccccc2)nc1-c1nn(-c2ccccc2)nc1C(=O)O,19.7%
11,Cc1cc([N+](=O)[O-])nn1CC(=O)N1CCN(Cc2ccccc2)CC1,-8.96%
12,CC(=O)Nc1ccc(N2CCCCC2)c(C(=O)Nc2cccc(C)c2)c1,-18.1%
13,O=C(NCc1cccs1)C1CCN(S(=O)(=O)c2ccc3c(c2)OCCO3)CC1,16.5%
14,CCCc1cnc(N2CCN(C(=O)c3ccc(OC)cc3)CC2)nc1,-52.4%
15,CC1CCCN(C(=O)c2ccc(OC3CCN(CCc4ccccc4)CC3)cc2)C1 (centres unmarked),-58.1%
16,CCN(CC)CCOC(=O)c1cccc(Br)c1.Cl,-40.6%
17,CSc1cccc(CN2CCC(Oc3cccc(C(=O)N4CCCC4)c3)CC2)c1,-44.4%
18,Nn1c(COc2ccccc2F)nnc1SCC(=O)NC1CC1,0.387%
19,O=C(Cn1c(=O)oc2ccccc21)N1CCCC1,14.4%
20,O=C(c1cc(COc2ccc(F)cc2Cl)on1)N1CCC(OCc2cccnc2)CC1,-75.8%
21,c1ccc(Oc2nnc(-c3cccs3)c3ccccc23)cc1,-5.87%
22,CC(C)N1C(=O)CC(Nc2ccc(N3CCOCC3)cc2)C1=O (centres unmarked),2.64%
23,COc1ccc(N2CCN(CC(=O)NC(=O)NCc3ccccc3)CC2)cc1,10.4%
24,Cc1ccc2nc(N(CCCN(C)C)C(=O)c3ccc(S(=O)(=O)N(C)C)cc3)sc2c1.Cl,-42.1%

row,SMILES,"hERG current change (%, negative = inhibition) at 10uM"
1,O=C1CCCC(O)=C1N=Nc1c(Cl)cc(Cl)cc1Cl,7.14%
2,COC(=O)c1cccc(NC(=S)Nc2ccccc2Cl)c1,-3.48%
3,O=C(CN(C(=O)c1ccc(Cl)cc1)N1C(=O)C2CCCCC2C1=O)c1ccc(Cl)cc1 (centres unmarked),15.1%
4,O=C1OC(c2ccc3c(c2)OCO3)N(C(=O)c2ccc(Cl)c(Cl)c2)c2ccccc21 (centres unmarked),15.1%
5,O=[N+]([O-])c1ccc(N2CCC(=NOCc3ccc(Cl)cc3)CC2)cc1,-54.5%
6,CCCCNC(=O)C(C#N)c1nc2ccccc2nc1N1CCN(c2ccccc2F)CC1 (centres unmarked),4.79%
7,COc1ccc(-c2nc(CS(=O)CC(=O)NC(C)CCc3ccccc3)c(C)o2)cc1OC (centres unmarked),-16.8%
8,COc1ccc(-c2csc(NC(=O)CSCC(=O)Nc3cc(C)on3)n2)cc1OC,1.07%
9,CC1CCCCN1C(=O)CSc1nnc(-c2ccco2)n1C (centres unmarked),4.88%
10,CC1CN(CCOc2ccc([N+](=O)[O-])cc2)CC(C)O1.O=C(O)C(=O)O (centres unmarked),-46.2%
11,Cc1ccc(S(=O)(=O)CCC(=O)c2ccc(F)cc2)cc1,8.7%
12,O=C(CN1CCCC1)Nc1ccccc1Sc1ccc(Cl)cc1,-31.1%
13,COc1ccc(C[C@H]2CN3C(=NC[C@H]3C)N2CCNC(=O)CCC2CCCCC2)cc1,-69%
14,O=C1C2CCCCC2C(=O)N1c1ccc(NC2CCN(Cc3ccccc3)CC2)c([N+](=O)[O-])c1 (centres unmarked),-42.1%
15,COc1ccc(NC(=O)c2ccc(NC(=O)COC(=O)CC(NC(=O)c3ccccc3Cl)c3ccccc3)cc2)cc1 (centres unmarked),-2.55%
16,O=C(CSc1ncnc2c1oc1ccccc12)Nc1cccc(C(F)(F)F)c1,11%
17,O=c1n(Cc2ccc(Cl)cc2)c2sc3c(c2c2ncnn12)CCCC3,-39.1%
18,NC(=O)C1CCN(C(=O)/C(=C/c2ccco2)NC(=O)c2ccccc2)CC1,11.2%
19,COc1ccc(C[C@H]2CN3C(=NC[C@@H]3C(C)C)N2CCNC(=O)CCC2CCCCC2)cc1,-80.4%
20,CCOC(=O)c1ccc(S(=O)(=O)N2CCC(C(=O)NCc3ccccc3OC)CC2)cc1,-22.5%
21,O=C(Nc1ccc(N2CCOCC2)nc1)c1ccc(C(F)(F)F)cc1,16.6%
22,Cc1ccc(CN2CCN(/N=C/c3cc(Br)cc(Br)c3O)CC2)cc1,5.09%
23,Cc1cccc(CN2CCC(CNC(=O)C3CCCN(S(=O)(=O)c4cnc[nH]4)C3)CC2)c1 (centres unmarked),-1.13%
